Experimental data: PubChem BioAssay (NCATS)
Several values for one entry are separate records, joined by “and”; a condition that tells them apart may be missing. Equal values may be shown once. Results filed as inconclusive are left out. Activity calls are given as the source filed them. Calls follow the shape of the dose curve; as a rule, active = well fitted curve in the direction sought with a large enough effect; inconclusive = small, poorly fitted or top-dose-only effect, or another doubt; inactive = no such curve, though single readings can be large; an effect the other way counts as inactive or inconclusive.

Legend:
[1] = target: Cellular tumor antigen p53 (Homo sapiens) (UniProt P04637); assay: Primary qHTS for small molecule compounds that upregulate eGFP-tagged delta133p53alpha (in N-terminal) cells. (AID 2060322); conditions: NCI-H358 eGFP-delta133p53alpha fluorescence, 24 h; activation: stronger effect = higher value; also: nearly all actives have a fitted effect of over 75% in size;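 as to activation: 0% = DMSO vehicle and 100% = reference activator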
How it was run: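 NCI-H358 cells pre-induced 24 h with 10 ng/ml doxycycline to express N-terminal eGFP-delta133p53alpha, then dosed 24 h at 37C without doxycycline; fixed, Hoechst-stained, GFP intensity by laser scanning cytometry, normalized to DMSO (0%) and 57.5 uM 5-azacytidine (100%).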

[2] = qHTS for Inhibitors of the Aldehyde Dehydrogenase Family (ALDH1A2, ALDH1A3, ALDH2, ALDH3A1) (AID 2061307); conditions: ALDH inhibition qHTS; series mostly up to 50.3 µM; also: nearly all actives have a fitted effect of over 50% in size; as to Potency: test system not described further here
[3] = target: Aldehyde dehydrogenase, mitochondrial (Homo sapiens) (UniProt P05091); assay: qHTS for Inhibitors of the Aldehyde Dehydrogenase Family (ALDH2) Primary screen (AID 2061308); conditions: ALDH2 enzyme inhibition qHTS, 1536-well; series mostly up to 56 µM; also: nearly all actives have a fitted effect of over 55% in size
[4] = target: Retinal dehydrogenase 2 (Homo sapiens) (UniProt O94788); assay: qHTS for Inhibitors of the Aldehyde Dehydrogenase Family (ALDH1A2) Confirmation screens (AID 2061314); conditions: ALDH1A2 enzyme inhibition qHTS confirmation; series mostly up to 45.9 µM; also: nearly all actives have a fitted effect of over 65% in size
[5] = target: Retinaldehyde dehydrogenase 3 (Homo sapiens) (UniProt P47895); assay: qHTS for Inhibitors of the Aldehyde Dehydrogenase Family (ALDH1A3) Confirmatory screens (AID 2061311); conditions: ALDH inhibition qHTS; series mostly up to 46 µM; also: nearly all actives have a fitted effect of over 60% in size
[6] = target: Retinaldehyde dehydrogenase 3 (Homo sapiens) (UniProt P47895); assay: qHTS for Inhibitors of the Aldehyde Dehydrogenase Family (ALDH1A3) Primary screen (AID 2061315); conditions: ALDH inhibition qHTS; series mostly up to 56 µM
[7] = target: Retinaldehyde dehydrogenase 3 (Homo sapiens) (UniProt P47895); assay: qHTS for Inhibitors of the Aldehyde Dehydrogenase Family (ALDH1A3) Validation screen (AID 2061312); conditions: ALDH1A3 enzyme inhibition qHTS validation, fluorescence; series mostly up to 84.7 µM; also: nearly all actives have a fitted effect of over 45% in size
[8] = target: Aldehyde dehydrogenase 1A1 (Homo sapiens) (UniProt P00352); assay: qHTS for Inhibitors of the Aldehyde Dehydrogenase Family (ALDH1A1) Confirmatory screens (AID 2061316); conditions: ALDH inhibition qHTS; series mostly up to 47.3 µM; also: nearly all actives have a fitted effect of over 65% in size
[9] = BET inhibitor-based combinations targeting novel dependencies in MECOM-rearranged (r) AML: OCI-AML3 cell line (AID 2202232); conditions: CellTiter-Glo luminescence, 48 h; Potency: OCI-AML3 viability; series mostly up to 46 µM; also: nearly all actives have a fitted effect of over 35% in size
How it was run: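 Viability of cells (500 per well) is scored by luminescent CellTiter-Glo at 48 hr post-dosing. Eleven-point titrations are normalized to DMSO and empty controls and reduced to AUC values.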

[10] = BET inhibitor-based combinations targeting novel dependencies in MECOM-rearranged (r) AML: UCSD-AML1 cell line (AID 2202235); conditions: UCSD-AML1 AML cells viability, CellTiter-Glo, 48 h; series mostly up to 46 µM; also: nearly all actives have a fitted effect of over 40% in size
How it was run: (§1)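 Using pin-tool transfer, drugs were added in 11 doses to cells (500/well), incubated 48 hr, and assessed with CellTiter-Glo. Z-AUC is a mean-centring transformation applied separately to each screened line.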

[11] = BET inhibitor-based combinations targeting novel dependencies in MECOM-rearranged (r) AML: HNT-34 cell line (AID 2202234); conditions: HNT-34 AML viability, CellTiter-Glo luminescence, 48 h; series mostly up to 46 µM; also: nearly all actives have a fitted effect of over 35% in size
How it was run: as §1
Potency is read from the fitted curve at half-maximal effect.

Cellular tumor antigen p53 (Homo sapiens), sequence (P04637 whole entry, looked up): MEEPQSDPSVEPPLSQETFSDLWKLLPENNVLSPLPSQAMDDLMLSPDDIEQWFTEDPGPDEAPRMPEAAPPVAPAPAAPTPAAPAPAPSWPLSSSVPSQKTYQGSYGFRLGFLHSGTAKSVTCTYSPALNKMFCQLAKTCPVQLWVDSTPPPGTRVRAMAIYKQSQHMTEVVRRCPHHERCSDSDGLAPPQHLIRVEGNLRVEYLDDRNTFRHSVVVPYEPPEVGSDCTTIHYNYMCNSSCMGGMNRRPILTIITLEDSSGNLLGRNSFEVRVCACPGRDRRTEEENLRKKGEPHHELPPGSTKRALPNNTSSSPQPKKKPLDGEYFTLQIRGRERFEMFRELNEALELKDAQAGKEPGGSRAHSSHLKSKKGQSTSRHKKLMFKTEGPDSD

COc1ccc(CCO[C@@H]2O[C@H](CO[C@H]3OC[C@](O)(CO)[C@H]3O)[C@@H](OC(=O)/C=C/c3ccc(O)c(O)c3)[C@H](O[C@@H]3O[C@@H](C)[C@H](O)[C@@H](O)[C@H]3O)[C@H]2O)cc1OC
inactive: activation [1] 16% | Potency [2] | Potency [3] | Potency [4]

COCC(=O)NC/C=C/c1ccc2ncnc(Nc3ccc(Oc4ccc(C)nc4)c(C)c3)c2c1
active: Potency [2] 7.12 µM
inactive: activation [1] 0% | Potency [3] | Potency [5] | Potency [4] | Potency [6]

CC(O)CCC1C(CO[C@@H]2O[C@H](CO)[C@@H](O)[C@H](O)[C@H]2O)CC(O)CC1(C)C (some centres not stated)
active: Potency [5] 3.92 µM | Potency [6] 6.31 µM
inactive: activation [1] 5.34% | Potency [2] | Potency [3] | Potency [4]

O=C(NCC(=O)N1CCCC1)Nc1ccc2ccccc2c1
active: Potency [2] 5.04 µM | Potency [5] 1.01 µM | Potency [7] 3.55 µM | Potency [6] 2.82 µM | Potency [8] 7.98 µM
inactive: activation [1] -2.86% | Potency [3]

O=C(Nc1ccc(S(=O)(=O)C(F)(F)F)cc1)C1=CCN(c2ncccc2C(F)(F)F)CC1
inactive: activation [1] -1.91% | Potency [2] | Potency [6]
active: Potency [3] 25.1 µM

Cc1cc(C)c2c(c1)C(N(Cc1cc(C(F)(F)F)cc(C(F)(F)F)c1)c1nnn(C)n1)CCCN2CC1CCC(C(=O)O)CC1 (configuration not stated)
inactive: activation [1] 26.7% | Potency [2] | Potency [3]
active: Potency [7] 2.82 µM | Potency [4] 20.1 µM

NC(=Nc1ccc(CCNCc2cccc(Cl)c2)cc1)c1cccs1
inactive: activation [1] -11.9% | Potency [2] | Potency [3] | Potency [6]

Cc1c(Cc2ccc3ccccc3n2)c2cc(F)ccc2n1CC(=O)O
inactive: activation [1] -10% | Potency [3] | Potency [6]
active: Potency [2] 3.18 µM

Oc1ccc(O)cc1
active: Potency [2] 11.3 µM | Potency [5] 4.49 µM | Potency [7] 0.794 µM | Potency [8] 11.3 µM
inactive: activation [1] 17.5% and -0.402%

CC1=CCC2C(C)(CO)CCCC2(CO)C1CO (configuration not stated)
inactive: activation [1] -19.8% | Potency [2] | Potency [3] | Potency [6]

CC(NC(=O)CC(=O)O)c1nc2ccccc2c(=O)[nH]1 (configuration not stated)
inactive: activation [1] -5.36% | Potency [2] | Potency [3]
active: Potency [8] 1.27 µM

CC(=O)N[C@@H](CC(=O)O)C(=O)N[C@@H](CCC(=O)O)C(=O)N[C@H](C(=O)N[C@@H](CC(=O)O)C(=O)Nc1ccc2c(C)cc(=O)oc2c1)C(C)C
inactive: Potency [2] | Potency [3] | Potency [6]
active: Potency [1] 13.5 µM

S=C(NCc1ccc2c(c1)OCO2)N1CCN(c2ncnc3c2oc2ccccc23)CC1
active: Potency [2] 1.58 µM | Potency [4] 11.3 µM | Potency [9] 2.95 µM
inactive: activation [1] 8.81% and -14.3% | Potency [3] | Potency [7] | Potency [6] | Potency [8] | Potency [10]

COc1c2c(c(C)c3c1C(=O)OC3)OC1(C)CC(O)C34OC(OC)(CC(O)C3(C)C1C2)OC4(C)C (configuration not stated)
inactive: activation [1] -9.92% | Potency [2] | Potency [3] | Potency [6]

C=CC(=O)N1CCN(C(=O)CNc2cc(I)c(Cl)cc2O)CC1
active: Potency [2] 2.25 µM | Potency [5] 1.79 µM | Potency [7] 7.08 µM | Potency [4] 28.3 µM | Potency [6] 2.82 µM | Potency [8] 2.83 µM
inactive: activation [1] 8.59% | Potency [3]

CC1CC(=O)[C@]2(O)C(C(=O)OCCc3ccc(O)c(O)c3)=CO[C@@H](O[C@@H]3O[C@H](CO)[C@@H](O)[C@H](O)[C@H]3O)[C@H]12 (some centres not stated)
active: Potency [8] 12.3 µM
inactive: activation [1] 6.87% | Potency [2] | Potency [3] | Potency [4]

Cc1cc(N2CCOCC2)cc2[nH]c(-c3c(NC[C@@H](O)c4cccc(Cl)c4)cc[nH]c3=O)nc12
active: Potency [1] 21.7 µM and 23.9 µM | Potency [11] 7.42 µM | Potency [10] 0.296 µM
inactive: Potency [2] | Potency [3] | Potency [7] | Potency [6]

N#Cc1ccc2[nH]cc(CCCCN3CCN(c4ccc5oc(C(N)=O)cc5c4)CC3)c2c1
inactive: activation [1] 11.5% | Potency [3] | Potency [7] | Potency [6]
active: Potency [2] 2.24 µM | Potency [5] 15.8 µM | Potency [4] 15.8 µM

Cc1onc(-c2ccccc2)c1C(=O)N[C@@H]1C(=O)N2[C@@H]1SC(C)(C)[C@@H]2C(=O)O
inactive: activation [1] -0.333% and 17% | Potency [2] | Potency [3] | Potency [6]

C=CC(C)(O)CC/C=C(\C)C1CC=C(C)C(=O)O1 (configuration not stated)
inactive: activation [1] -9.82% | Potency [2] | Potency [3]
active: Potency [5] 22.5 µM | Potency [6] 14.1 µM

CCOC(=O)c1cnn(-c2ccc(NC(=O)C(Cl)=C(Cl)Cl)cc2)c1C(F)(F)F
active: Potency [1] 19 µM | Potency [2] 4.47 µM | Potency [3] 4.47 µM | Potency [5] 7.08 µM | Potency [4] 0.634 µM | Potency [8] 4 µM
inactive: Potency [6]

O=C(C1OC1/C=C/c1ccc2c(c1)OCO2)N1CCCCC1 (configuration not stated)
inactive: activation [1] -6.11% | Potency [2] | Potency [3] | Potency [4]
